Bioassay records from PubChem BioAssay.
Only some compounds are listed: those with a hit (about 3.4% of all), similar ones and a draw of the others.
TEAD-YAP block: TEAD-YAP interaction inhibition | HEK-TIYL cells, TEAD-Gal4/YAP UAS-luciferase luminescence | inhibition, % at 9.12 µM | actives 1.4% (n = 640,000); in the data active = inhibition above about 32%
GPR151 ag: activates the human receptor GPR151; Q8TDV0; PathHunter beta-arrestin GPR151 cells, luminescence; activation, % at 11.2 µM; actives 1% (n = 650,000); AID 1508602; in the data active = activation above about 4.9%
MITF inh: human MITF inhibition, primary screen; AlphaScreen MITF homodimerization, bead proximity signal; actives 0.91% (n = 650,000); inhibition, % at 2.6 µM; O75030; in the data active = inhibition above about 50%
FBW7 activator: activators of human E3 ligase FBW7; Q969H0; AlphaScreen FBW7–phospho-cyclin E peptide binding, activator screen; normalized activity (activation), % at 26.1 µM; actives 0.13% (n = 650,000); in the data active = normalized activity above about 1.9%;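 note: purified mutant Fbw7 with reduced substrate affinity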
GPR151 conf act: human GPR151 activation, confirmation screen; shares compounds with GPR151 ag; GPR151 PathHunter beta-arrestin cells, luminescence, 90 min; % of EA-reagent control over plate median; activation, % at 11.2 µM; 6,700 tested, under 10 active; AID 1508609;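 active = mean percent activation across replicates above the confirmation screen cutoff of 4.91%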
GPR119 counter: activates human GPR119 in a GPR151 counter-screen; shares compounds with GPR151 ag; GPR119 PathHunter beta-arrestin cells, luminescence, 90 min; 0 = compound-well median, 100 = enzyme-acceptor control; activation, % at 11.2 µM; actives 0.3% (n = 6,700); AID 1508611;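 active = mean percent activation in the counterscreen above 29.09%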;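 note: counterscreen on off-target GPR119 to flag nonselective hits from the GPR151 activator screen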
Target sequence (Q8TDV5 whole entry, looked up): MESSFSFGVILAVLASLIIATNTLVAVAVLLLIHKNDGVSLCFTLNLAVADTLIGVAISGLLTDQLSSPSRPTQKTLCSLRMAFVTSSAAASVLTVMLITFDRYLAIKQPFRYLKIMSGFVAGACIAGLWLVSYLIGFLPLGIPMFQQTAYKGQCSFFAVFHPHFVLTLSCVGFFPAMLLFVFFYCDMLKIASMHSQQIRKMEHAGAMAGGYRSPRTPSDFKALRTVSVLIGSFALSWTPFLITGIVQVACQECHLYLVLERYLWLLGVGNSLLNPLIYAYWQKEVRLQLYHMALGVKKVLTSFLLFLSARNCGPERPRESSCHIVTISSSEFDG
A number is an active result; n = inactive; x = no result given; ! = a repeat was not active.

SMILES | TEAD-YAP block | GPR151 ag | MITF inh | FBW7 activator | GPR151 conf act | GPR119 counter
O=C1N[C@@H](Cc2ccc(Cl)cc2)C(=O)N2CCN(C(=O)c3cc(Cl)cc(Cl)c3)C[C@H]12 | n | 15 | n | n | n | n
COc1ccc(-c2nc3c(c4c2C[C@H](c2ccccc2)OC4)CN(C(=O)NCc2ccco2)CC3)c(C)c1 | x | 5.9 | n | n | n | n
O=C(Cn1cnc2ccccc21)N1CCC(Cn2cccn2)CC1 | n | n | n | n | x | x
COc1ccc(-c2cc(C(=O)NCC(C)C)on2)cc1OC | n | 7.8 | n | n | n | n
O=C(c1cccc(S(=O)(=O)N2CCCC2)c1)c1nnc(-c2ccncc2)o1 | n | 8.2 | n | n | n | n
Cc1ccc(C)c(CSc2nc3nc(C)c(Cc4ccccc4Cl)c(C)n3n2)c1 | n | n | n | n | x | x
Cc1ccc2c(Cn3cc(C(F)(F)F)cc(Cl)c3=O)cc(=O)oc2c1 | n | 7.6 | n | n | n | n
O=C(Nc1nnc(S(=O)(=O)N2CCCCC2)s1)C12CC3CC(CC(C3)C1)C2 | n | 5.5 | n | n | n | n
COc1ccc(NC(=O)C(=O)N/N=C(\C)CC(=O)NCc2ccccc2OC)c(OC)c1 | n | n | n | n | x | x
O=C(Cn1c(=O)oc2cc(Cl)ccc21)N1CCN(c2cccc(C(F)(F)F)c2)CC1 | n | n | n | n | x | x
O=C(Nc1ccc(N2CCOCC2)cc1)c1csc(Nc2ccncn2)n1 | n | n | n | n | x | x
Cc1cc(NC(=O)Cc2ccc(-c3ccccc3)cc2)ccc1N1CCCC1=O | n | n | n | n | x | x
O=C(CN1C(=O)C2C3C=CC(C3)C2C1=O)N1CCN(c2ccccc2)CC1 (centres undefined) | n | 5.5 | n | n | n | n
COc1cc(Br)cc(CN2CCN(C=O)CC2)c1O | n | 7.3 | n | n | n | n
CCOC(=O)N1CCN(C(=O)CNC(=O)c2nn(-c3ccc(OC)cc3OC)c(=O)c3ccccc23)CC1 | n | 5.3 | n | n | n | n
COc1ccc(-c2nc3n(n2)C(c2cc(OC)ccc2OC)C(C(N)=O)=C(C)N3)cc1 (centres undefined) | n | n | n | n | x | x
Cc1ccc(-c2noc(CN3CCN(c4ccc([N+](=O)[O-])cc4)CC3)n2)cc1 | n | n | n | n | x | x
CN(Cc1nccs1)C(=O)CN1Cc2ccccc2OC(c2ccccc2F)C1 (centres undefined) | n | 6.6 | n | n | n | n
COc1cc(/C=N\NC(=O)c2ccc([N+](=O)[O-])cc2)ccc1OC(=O)c1ccco1 | n | 11.4 | n | n | n | n
Cc1cccc(NC(=O)Nc2ccc3c(c2)CCCN3C(=O)C2CC2)c1 | n | n | n | n | x | x
Oc1ccc(CN2CCN(c3ccc(F)cc3)CC2)c2cccnc12 | n | n | n | n | x | x
CC(=O)c1sc(NC(=O)c2cc(C)nn2C)nc1C | n | n | n | n | x | x
CS(=O)(=O)N(Cc1ccco1)C1CCN(CCc2cccs2)CC1 | n | n | n | n | x | x
CCN(CC)C(=O)c1sc(N)c(C(=O)OC(C)C)c1C | n | 16.1 | n | n | n | n
COCCn1c(SCC(=O)N2CC(=O)Nc3ccccc32)nnc1-c1ccoc1C | n | 7.6 | n | n | n | n
SMILES | TEAD-YAP block | GPR151 ag | MITF inh | FBW7 activator | GPR151 conf act | GPR119 counter
COc1ccc(CC2(CO)CCN(Cc3ccc(NC(C)=O)cc3)CC2)cc1 | n | 5.9 | n | n | n | n
Cc1ccc(-c2cc(C(F)(F)F)n3ncc(C(=O)N(C)CCc4ccccn4)c3n2)cc1 | n | n | n | n | x | x
COCC(=O)NCCNc1nc2ccc(OC)cc2cc1C#N | n | 7.2 | n | n | n | n
COc1ccc(CCNC(=O)c2sc3nc(C)nc(N4CCC(C)CC4)c3c2C)cc1OC | n | n | n | n | x | x
Cc1cccc(OCC(=O)Nc2ccc(C)c(-c3nc4ncccc4o3)c2)c1 | n | n | n | n | x | x
Cc1onc(-c2ccccc2Cl)c1C(=O)Nc1ncc([N+](=O)[O-])s1 | n | n | n | n | x | x
CC(=O)Nc1ccc(NC(=O)C2CC(=O)N(c3ccc(Br)cc3)C2)cc1 (centres undefined) | n | 8.5 | n | n | n | n
CC(=O)Nc1cccc(NC(C)=C(C#N)C#N)c1 | n | 5.2 | n | n | n | n
O=C(O)CN(CC(=O)Nc1ccc2c(c1)OCCCO2)Cc1ccccc1 | n | 9.1 | n | n | n | n
COc1ccc(S(=O)(=O)N2CCCCC2C(=O)O)cc1OC (centres undefined) | n | n | n | n | x | x
Cc1ccccc1NS(=O)(=O)c1cc(Br)cnc1N | n | n | n | n | x | x
COc1ccc(-c2nc3c[n+](CC(N)=O)ccn3c2Nc2ccccc2C)cc1 | n | 6.7 | n | n | n | n
CCCCCOC(=O)c1ccc(OC(=O)c2sc3ncn(Cc4ccccc4Cl)c(=O)c3c2C)cc1 | n | n | n | n | x | x
Cc1nc2c(C(=O)O)cnn2c(C)c1Cc1ccc(Cl)cc1 | n | 5.8 | n | n | n | n
Cc1ccc(-n2ncc3c(NCc4cccnc4)ncnc32)c(C)c1 | n | 8.5 | n | n | n | n
CC(=O)Nc1ccc(NC(=O)c2cnc(-c3ccccc3)s2)cc1 | n | 5.9 | n | n | n | n
CC(=O)Nc1ccc(S(=O)(=O)NNc2ccccc2)cc1 | n | n | n | n | x | x
CC1CCCCN1C(=O)CSc1nc2cc3c(cc2c(=O)n1Cc1ccco1)OCO3 (centres undefined) | n | n | n | n | x | x
O=C(Nc1c2c(nn1-c1ccccc1)CS(=O)C2)c1ccc(Cl)cc1Cl (centres undefined) | n | n | n | n | x | x
COCC(=O)N(c1cccc(Cl)c1)C1C=CS(=O)(=O)C1 (centres undefined) | n | n | n | n | x | x
CCCCNC(=O)/C(=C/c1ccc(OC)cc1)NC(=O)/C=C/c1ccccc1 | n | n | n | n | x | x
CCCCS(=O)(=O)CC(CS(=O)(=O)CCCC)OC(=O)c1ccccc1 | n | n | n | n | x | x
O=C(c1cccc(I)c1)N1CCCCC1 | n | n | n | n | x | x
O=C(CCN1C(=O)c2ccccc2S1(=O)=O)Nc1ccc(C(=O)O)cc1 | n | 7.6 | n | n | n | n
Cc1nn(-c2cccc(Cl)c2)c2c1C(c1ccccc1Cl)C(C#N)=C(N)O2 (centres undefined) | n | 5.5 | n | n | n | n
COc1ccc2c(c1)c(C(=O)O)c(C)n2CCc1ccc(OC)c(OC)c1 | n | 5.6 | n | n | n | n
O=Cc1cc(Cl)ccc1OCC(=O)Nc1ccc(F)cc1 | n | 11 | n | n | n | n
CCOC(=O)c1sc(NC(=O)C2CC2)nc1C | n | 13.1 | n | n | n | n
Cc1ccc(-c2csc3nc4c5ccccc5c(NCCOCCO)nn4c(=O)c23)cc1 | n | 8.4 | n | n | n | n
CCCCC(c1nnnn1Cc1ccco1)N1CCN(C(=O)c2ccco2)CC1 (centres undefined) | n | 20 | n | n | n | n
